# Several values for one entry are separate records, joined by “and”; a condition that tells them apart may be missing. Equal entries are not always repeated. The campaign covered roughly 350,000 compounds. About 31,000 (8.9%) were called active. A call without a number means that no potency is given here. About 15% were inconclusive and are not listed. Calls come from the whole dose curve; as a rule, active = well fitted inhibition curve with a large enough effect; inconclusive = small, poorly fitted or top-dose-only effect; inactive = no such curve, though single readings can be large or run the other way. For the sample, actives were picked, then their nearest neighbours and some compounds at random. Some structures have more than one record in an assay (separate samples or runs), and their calls can disagree.
# Target: Histone-lysine N-methyltransferase EHMT2 (Homo sapiens) (UniProt Q96KQ7)
# Experiment: qHTS Assay for Inhibitors of Histone Lysine Methyltransferase G9a; note: nearly all actives have a fitted effect of over 75% in size
# Settings: G9a H3K9 monomethylation, AlphaScreen, 2 h; series mostly up to 59 µM
# In short: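 AlphaScreen detection with an anti-monomethyl H3K9 antibody quantified product after a 2 h room-temperature reaction containing 500 nM biotinylated H3K9 peptide, 20 µM SAM and 20 nM enzyme, which had been preincubated 15 min with compound.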
# Potency is the fitted concentration of half-maximal effect.
# Sequence of Histone-lysine N-methyltransferase EHMT2 (Homo sapiens) (Q96KQ7 913-1193 limits assumed): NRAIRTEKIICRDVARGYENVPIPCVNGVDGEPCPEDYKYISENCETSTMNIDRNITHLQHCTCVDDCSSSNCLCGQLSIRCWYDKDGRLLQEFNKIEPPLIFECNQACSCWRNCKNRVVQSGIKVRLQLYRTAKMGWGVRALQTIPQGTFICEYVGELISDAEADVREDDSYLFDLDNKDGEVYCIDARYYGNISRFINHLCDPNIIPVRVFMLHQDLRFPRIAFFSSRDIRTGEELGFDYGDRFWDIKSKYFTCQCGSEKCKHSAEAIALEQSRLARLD
Compound,Potency,"activity, negative = inhibition"
Oc1cc2c(cc1O)CN(C(=S)NCCc1ccc(Cl)cc1)CCC2,3.55 µM (active) and 2 µM (active) and 4.74 µM (active),–
O=C1CC(c2ccc(F)cc2F)c2cc3c(cc2N1)OCO3 (stereo unspecified),inactive,–
Cc1ccc(/C=C/C(=O)OCC(=O)NCc2ccc(Cl)cc2)o1,–,-2.38% [at 2.33 µM] (inactive)
CCOc1ccc(N(CC)C(=O)C2CCN(S(=O)(=O)c3cccc4nonc34)CC2)cc1,inactive,–
COc1ccc(C(=O)NC(=S)N2CCNC(=O)C2CC(=O)OC(C)C)cc1 (stereo unspecified),25.1 µM (active),–
Cc1cc([N+](=O)[O-])c(N2CCC[C@@H]2C(=O)O)c([N+](=O)[O-])c1,inactive,–
COc1ccc(CNC(=O)Cc2coc3ccc(C(C)C)cc23)cc1,inactive,–
CCOC(=O)c1ccc(N2C(=O)c3n[nH]c(C)c3C2c2ccc(O)c(OC)c2)cc1 (stereo unspecified),inactive,–
COC(=O)c1sc2[nH]c(=S)n(N)c(=O)c2c1C,7.94 µM (active),–
CCOc1ccc(C(=O)c2cn(Cc3ccc(F)cc3)c3ccc(F)cc3c2=O)cc1,inactive,–
COc1ccc(C=Nc2cccc3ncccc23)cc1,inactive,–
O=C(Nc1ccc(N2CCN(C(=O)c3ccccc3)CC2)c(Cl)c1)c1cccnc1,inactive,–
OCCNc1nc(Nc2ccc(Cl)c(Cl)c2)nc2ccccc12,50.1 µM (active),–
CC1(c2ccc(Cl)cc2Cl)NC(=O)N(CC(=O)Nc2cccnc2Cl)C1=O (stereo unspecified),inactive,–
COC(=O)c1cc(S(=O)(=O)N2CCN(c3cc(Cl)ccc3C)CC2)c[nH]1,inactive,–
N#Cc1c(N)n(CCOC(=O)c2ccc(Cl)cc2)c2nc3ccccc3nc12,inactive,–
Cc1nn(C(C)C(=O)Nc2ccc(C(C)C)cc2)c(=O)c2c1sc1ccccc12 (stereo unspecified),inactive,–
O=C(CCCCO)c1ccc(O)c(Cl)c1,–,1.29% [at 2.33 µM] (inactive)
CC(C)(C)c1ccc(S(=O)(=O)N2CCN(C(=O)c3ccc4c(c3)C(=O)N(Cc3ccncc3)C4=O)CC2)cc1,inactive,–
CCc1noc(C)c1C(=O)N1CCCSC1=Nc1ccccc1OC,inactive,–
O=C(NCCc1cccc(F)c1)C1CCCN(c2nc3ccccc3s2)C1 (stereo unspecified),inactive,–
COC(=O)c1ccccc1NC(=O)Cn1c(=O)n(-c2cccc(C(F)(F)F)c2)c(=O)c2c(C)c(C)sc21,inactive,–
Cc1ccc(C(=O)CNc2ccc(F)cc2)cc1,inactive,–

Compound,Potency,"activity, negative = inhibition"
Cc1ccc(NC(=O)CSc2nnc(-c3cnccn3)n2Cc2ccco2)cc1C,–,7.37% [at 12.7 µM] (inactive)
Cc1cccc(C(=O)NCCCN(C)CCCNC(=O)c2cccc(C)c2)c1,inactive,–
COc1ccc(C(=O)NCC(c2ccc(N(C)C)cc2)N2CCc3ccccc32)c(OC)c1 (stereo unspecified),inactive,–
CCOC(=O)c1ccc(-c2ccc(/C=C(\C#N)C(=O)Nc3ccc(C)cc3)o2)cc1,inactive,–
CCOc1ccc(NC(=O)C2CCN(S(=O)(=O)c3cc(-c4noc(C)n4)ccc3C)CC2)cc1,inactive,–
CN(C)CCCn1c(N)c(C#N)c2nc(C#N)c(C#N)nc21,25.1 µM (active),–
COc1ccc(CCNC(=O)c2ccc3c(c2)sc2nc(-c4ccc(C)cc4)cn23)cc1OC,inactive,–
COc1ccc(-c2nc(CS(=O)CC(=O)NCc3ccccc3)c(C)o2)cc1OC (stereo unspecified),inactive,–
Cc1ccc(Cl)cc1-c1ccc(/C=N/n2cnnc2)o1,inactive,–
CC(C)(C)c1ccc(C(=O)Nc2ccc3c(c2)CCCN3C(=O)c2cccs2)cc1,inactive,–
COc1ccc(NC(=O)N2CCCC(C(=O)Nc3ccccc3OC)C2)cc1 (stereo unspecified),inactive,–
CCOC(=O)C(C)n1cnc2c(nnn2-c2cccc(OC)c2)c1=O (stereo unspecified),inactive,–
CC(=O)Nc1cccc(NC(=O)CSc2nccn2Cc2ccc3c(c2)OCO3)c1,inactive,–
CCOc1cc(CNC(=O)c2sc3ncnc(N(C)C4CCCCC4)c3c2C)ccc1OC,inactive,–
COc1cccc(NC(=O)CN2CCN(c3nc(-c4cccc(OC)c4)cs3)CC2)c1,10 µM (active),–
O=c1cc2nc(-c3ccccc3)nc(SCCOc3ccc(Cl)cc3)n2[nH]1,inactive,–
CCOc1ccc(S(=O)(=O)NCCSc2ccccc2)cc1,–,52.1% [at 102 µM] (inactive)
O=C(COC(=O)Cc1c[nH]c2ccccc12)NCCc1ccccc1,–,-36.1% [at 102 µM] (inactive)
COc1ccc(OC)c(NC(=O)CSc2nc3ccccc3nc2N2CCCCC2)c1,inactive,–
Cc1cc(C)c2[nH]c(=O)c(CN(Cc3ccccc3)C(=S)NCCCN(C)C)cc2c1,inactive,–
COc1ccccc1C(=O)NCC(=O)NCCSc1ccc(Br)cc1,inactive,–
O=S(=O)(c1ccc2nc(NCc3ccccc3Cl)ccc2c1)N1CCCCC1,7.94 µM (active),–
CC(C)=C1SC(N2CCN(c3cccc(C)c3)CC2)=NC1=O,–,10.3% [at 12.7 µM] (inactive)

Compound,Potency,"activity, negative = inhibition"
CCCCN(CC)CCCNC(=O)c1nn(C)c2c1CSc1ccccc1-2,inactive,–
CCOC(=O)N1CCN(CC(=O)Nc2cc(C)nn2-c2nc3ccccc3s2)CC1,inactive,–
CCOC(=O)c1c(NC(=O)NC(C)(C)C)sc2c1CCN(C)C2,inactive,–
CCCCn1c(=S)[nH]c2cc(S(=O)(=O)N3CCCCC3)ccc21,1.78 µM (active),–
CC(C)Sc1nnc([C@H](Cc2ccccc2)NC(=O)OC(C)(C)C)o1,35.5 µM (active),–
CCC1=Nc2cc(C(=O)NCCN3CCCC3)ccc2Sc2ccc(C)cc21,inactive,–
CCOC(=O)CNC(=O)c1nn(-c2cccc(OC)c2)c(=O)c2ccccc12,inactive,–
CN(C)CCOC1c2ccccc2-c2ccccc21,22.4 µM (active),–
CC(C)Sc1ncnc2c1cnn2-c1ccccc1,–,326% [at 102 µM] (inactive)
CC(=O)Nc1ccc(-c2csc(NC(=O)Nc3ccccc3)n2)cc1,44.7 µM (active),–
Cc1cccc(NC(=O)c2ccc(COc3ccccc3[N+](=O)[O-])o2)n1,inactive,–
Cc1nc([N+](=O)[O-])cn1CC(=O)Nc1ccc2c(c1)OCO2,inactive,–
O=C(CNC(=O)c1ccccc1F)c1ccc(Br)cc1,inactive,–
Nc1ccc(-c2nnc(-c3ccc(-c4ccccc4)cc3)o2)cc1,7.08 µM (active),–
COc1ccccc1OCC(=O)OCc1cc(-c2ccco2)on1,–,3.66% [at 12.7 µM] (inactive)
COc1cc(/C=N/Nc2nn3cnnc3c3ccccc23)cc(OC)c1OC,inactive,–
O=C(/C=C(O)/C=C/c1ccc(O)cc1)/C=C/c1ccc(O)cc1,–,1.18% [at 0.501 µM] (inactive)
Cc1cc2c(cc1C)[n+](C)cn2CC(O)COCC1CC=CCC1 (stereo unspecified),39.8 µM (active),–
CCOC(=O)c1nc(-c2ccc3c(c2)OCO3)[nH]c1C,inactive,–
Cc1ccc(C)c(CN2C(=O)c3ccccc3S(=O)c3ccc(C(=O)N4CCOCC4)cc32)c1 (stereo unspecified),inactive,–
CCN(CCCNC(=O)Cn1ncc2c3ccccc3n(C)c2c1=O)Cc1ccccc1,inactive,–
CC(=O)N(Cc1cc(=O)[nH]c2ccccc12)c1ccc(C)cc1C,31.6 µM (active),–
O=[N+]([O-])c1c(NCCO)cc(Sc2nc3ccccc3s2)c2nonc12,3.55 µM (active),–

Compound,Potency,"activity, negative = inhibition"
Cc1cc([N+](=O)[O-])nn1Cc1ccc(F)cc1,inactive,–
CCC(=O)c1ccc(OC(=O)/C=C/c2cc(OC)c(OC)c(OC)c2)cc1,inactive,–
CC(C)NC(=O)c1ccc(Cl)cc1Cl,inactive,–
CCn1c(CNS(=O)(=O)c2ccc(Cl)cc2)n[nH]c1=S,28.2 µM (active),–
O=c1[nH]c2cc(Br)ccc2n2cccc12,inactive,–
CC(NC(=O)C1CCCN(S(=O)(=O)c2ccc(-n3cnnn3)cc2)C1)c1ccc(F)cc1 (stereo unspecified),–,11.5% [at 102 µM] (inactive)
O=C(NCC1CCCO1)c1ccc(S(=O)(=O)Nc2ccc(F)cc2)cc1 (stereo unspecified),–,-38.7% [at 102 µM] (inactive)
Cc1ccc(-c2nc(CS(=O)(=O)CC(=O)NCc3ccc4c(c3)OCO4)c(C)o2)cc1,–,1.88% [at 102 µM] (inactive)
O=C(c1ccc(Cn2cc([N+](=O)[O-])cn2)o1)N1CCCC1,inactive,–
Cc1c(Cl)cccc1NC(=O)c1noc2c1CCCC2,inactive,–
Cc1ccc(F)cc1NC(=O)CSCc1c(C)noc1C,–,28% [at 12.7 µM] (inactive)
O=C(CNS(=O)(=O)c1cccs1)N1CCN(c2ccccc2Cl)CC1,inactive,–
CCN(C(=O)COC(=O)c1sccc1C)c1c(N)n(Cc2ccccc2)c(=O)[nH]c1=O,–,4.77% [at 0.501 µM] (inactive)
Cc1cc(F)ccc1NC(=O)C(C)n1c2ccccc2c2nc(=O)cc(C)n21 (stereo unspecified),inactive,–
CC(C)c1ccc2oc(=O)cc(CN3CCN(Cc4ccccc4)CC3)c2c1,50.1 µM (active),–
CCOC(=O)c1cccc(NC(=O)Cn2cnc3nc4c(cc3c2=O)CCCC4)c1,inactive,–
CC(C)CCN1NC2(CCC(C)CC2)NC1=S (stereo unspecified),11.2 µM (active),–
COc1ccc(CCNC(=O)C(=O)NCC(c2ccco2)S(=O)(=O)c2cccs2)cc1OC (stereo unspecified),inactive,–
Cc1ccc(S(=O)(=O)N(CC(=O)Nc2ccc(Cl)cc2Cl)c2ccccc2C)cc1,inactive,–
Cc1ccc(S(=O)(=O)n2nc(-c3ccc(Cl)cc3)nc2NCc2ccccc2)cc1,inactive,–
O=C(Cc1ccccc1)N1CCN(S(=O)(=O)c2ccc([N+](=O)[O-])cc2)CC1,–,0.141% [at 102 µM] (inactive)
CC1=C(C/C=C(\C)CCCC(C)CCCC(C)CCCC(C)C)C(=O)c2ccccc2C1=O (stereo unspecified),inactive and 14.1 µM (active),–

# Source: PubChem BioAssay AID504332 (National Center for Advancing Translational Sciences (NCATS), 2011)
